The target in assay [1] is Aldehyde dehydrogenase, mitochondrial (Homo sapiens) (UniProt P05091). Description: qHTS for Inhibitors of the Aldehyde Dehydrogenase Family (ALDH2) Primary screen (AID 2061308). Further: nearly all actives have a fitted effect of over 55% in size. The settings on record: ALDH2 enzyme inhibition qHTS, 1536-well; series mostly up to 56 µM.
The target in assay [2] is Retinaldehyde dehydrogenase 3 (Homo sapiens) (UniProt P47895). Kind of assay: qHTS for Inhibitors of the Aldehyde Dehydrogenase Family (ALDH1A3) Primary screen (AID 2061315). The conditions noted are these: ALDH inhibition qHTS; series mostly up to 56 µM. (In general: In qHTS, concentration-response curves come from the screen itself.)

Records with an inconclusive call do not appear. A call without a number means that no potency is given here. Activity calls are given as the source filed them. The call rests on the fitted dose curve; in most records, active means well fitted curve in the direction sought with a large enough effect; inconclusive means small, poorly fitted or top-dose-only effect, or another doubt; inactive means no such curve, though single readings can be large; an effect the other way counts as inactive or inconclusive.

Potency data for 36 compounds are collected here from PubChem BioAssay (NCATS).

On to `N#Cc1ccc(C(=O)NCC(=O)OC(C(=O)Nc2cc(C(F)(F)F)ccc2Cl)c2ccccc2)cc1` (configuration not stated), for which the Potency result in assay [1] and in assay [2] was “inactive” in each case.

For `COc1ccc(-c2ccc3ncnc(NCc4nc(C)cs4)c3c2)cc1OC`, the Potency result in assay [1] and in assay [2] was “inactive” in each case.

Turning to `N#Cc1cccc(-c2csc(N3CCC(C(N)=O)CC3)n2)c1`, the Potency entry in assay [1] and in assay [2] was “inactive” in each case.

On to `Cc1ccc(S(=O)(=O)Nc2cnccc2C(=O)Nc2cccc3ccccc23)cc1`, for which the Potency result in assay [1] and in assay [2] was “inactive” in each case.

For `Cc1ccc(OCCn2c(CCNC(=O)C3CC3)nc3ccccc32)cc1`, the Potency entry in assay [1] and in assay [2] was “inactive” each time.

In the case of `CC(=O)Nc1ccc(S(=O)(=O)N2CCCN(S(=O)(=O)c3ccc4c(c3)OCCO4)CC2)cc1`, the Potency result in assay [1] and in assay [2] was “inactive” throughout.

`COc1cc(O)c(C(CC(=O)N2CCCCCC2)c2ccc3c(c2)OCO3)c(OC)c1` (configuration not stated): the Potency result in assay [1] and in assay [2] was “inactive” each time.

In the case of `O=C(CNC(=O)C1CCCCCC1)OC(C(=O)Nc1cc(C(F)(F)F)ccc1Cl)c1ccccc1` (configuration not stated), the Potency entry in assay [1] and in assay [2] was “inactive” each time.

For the compound `Cc1cc(C)nc(NC(=S)N2CCN(c3cnc4nccn4c3)CC2)c1`, the Potency entry in assay [1] and in assay [2] was “inactive” throughout.

In the case of `Cc1ccc(S(=O)(=O)Nc2cccc(C(=O)Nc3nc(-c4ccc(Cl)cc4)cs3)c2)cc1`, the Potency result in assay [1] and in assay [2] was “inactive” in each case.

Consider `O=C(O)c1ccc(-c2ccc3ncnc(NCCc4cnc[nH]4)c3c2)o1`, for which the Potency result in assay [1] and in assay [2] was “inactive” in each case.

On to `O=c1c2ccccc2nc2sc(Nc3cccc(-c4ccncc4)c3)nn12`, for which the Potency entry in assay [1] and in assay [2] was “inactive” in each case.

On to `OCC#CCSc1nnc(-c2cccc3ccccc23)o1`, for which the Potency result in assay [1] and in assay [2] was “inactive” throughout.

In the case of `O=C(O)c1ccc(-c2noc(-c3cccc(Cl)c3)n2)cc1`, the Potency entry in assay [1] and in assay [2] was “inactive” throughout.

In the case of `C=C1C(=O)O[C@@H]2C[C@]3(C)[C@@H](CCC(C)O)[C@@H]3C[C@H]12` (some centres not stated), the Potency result in assay [1] and in assay [2] was “inactive” each time.

On to `O=C(OCC#CCSc1nnc(-c2cccc3ccccc23)o1)c1sccc1Cl`, for which the Potency entry in assay [1] and in assay [2] was “inactive” in each case.

`COC(=O)c1ccc(O)c2ncc(-c3ccc(C(=O)N4CCN(C)CC4)cc3)cc12`: the Potency entry in assay [1] and in assay [2] was “inactive” each time.

As for `O=C(/C=C/c1cccs1)Nc1cccc([S+](=O)([O-])Nc2ccccc2F)c1`, the Potency entry in assay [1] and in assay [2] was “inactive” in each case.

With `CN1CCN(c2cc(-c3cc(O)c4ncccc4c3)ccn2)CC1`, the Potency entry in assay [1] and in assay [2] was “inactive” in each case.

For the compound `N#Cc1ccc(CSc2nc3ncc(Br)cc3[nH]2)cc1`, the Potency entry in assay [1] and in assay [2] was “inactive” each time.

Take `Cc1ccc(S(=O)(=O)Nc2cnccc2C(=O)Nc2nc(-c3ccc(F)cc3)cs2)cc1`: the Potency result in assay [1] and in assay [2] was “inactive” in each case.

As for `CCCn1c(-c2ccc(F)cc2)nc2c(NCCN3CCCCC3)nc(C)nc21`, the Potency result in assay [1] and in assay [2] was “inactive” throughout.

For `Cc1cccc(CNc2nc(-c3ccccc3C(C)C)ncc2C)c1`, the Potency result in assay [1] and in assay [2] was “inactive” in each case.

For `NC(=O)C1CCN(c2nc(-c3cccc([N+](=O)[O-])c3)cs2)CC1`, the Potency entry in assay [1] and in assay [2] was “inactive” in each case.

In the case of `O=S(=O)(c1ccc(Cl)cc1)N1CCN(S(=O)(=O)c2ccc3c(c2)OCCO3)CC1`, the Potency result in assay [1] and in assay [2] was “inactive” each time.

As to `Cc1ccc(-n2c(=O)ccc(=O)n2CC(=O)NCCc2ccccc2)cc1`, the Potency entry in assay [1] and in assay [2] was “inactive” throughout.

Take `O=C(Nc1ccc(S(=O)(=O)Nc2nccs2)cc1)[C@@H]1CC[C@H](C(=O)c2ccccc2)C1`: the Potency result in assay [1] and in assay [2] was “inactive” each time.

Consider `COc1ccc(-c2csc(N3CCC(C(N)=O)CC3)n2)cc1OC`, for which the Potency result in assay [1] and in assay [2] was “inactive” in each case.

As for `O=C(COC(=O)CNC(=O)c1ccccc1Cl)Nc1cc(C(F)(F)F)ccc1Cl`, the Potency entry in assay [1] and in assay [2] was “inactive” in each case.

Take `O=C(NC1CCCc2c1cnn2-c1ccc(F)cc1F)c1cccs1` (configuration not stated): the Potency entry in assay [1] and in assay [2] was “inactive” in each case.

In the case of `Cc1ccc(-c2cc(C(=O)Nc3ccc(S(=O)(=O)N(C)C)cc3)c3ccccc3n2)cc1C`, the Potency entry in assay [1] and in assay [2] was “inactive” throughout.

Take `CCNC(=O)c1ccc(-c2ccc3ncnc(NCC(C)(C)C)c3c2)o1`: the Potency result in assay [1] and in assay [2] was “inactive” throughout.

Take `CC(=O)NC1CCN(c2nc(-c3ccc(Br)cc3)cs2)CC1`: the Potency entry in assay [1] and in assay [2] was “inactive” throughout.

With `Cc1ccc(S(=O)(=O)Nc2ccccc2CNc2nc(-c3ccccc3)cs2)cc1`, the Potency entry in assay [1] and in assay [2] was “inactive” throughout.

`Cc1ccc(OCCn2c(CCNC(=O)COc3ccccc3Br)nc3ccccc32)cc1`: the Potency result in assay [1] and in assay [2] was “inactive” each time.

Consider `Cc1sc(NC(=O)Cc2ccc3c(c2)OCO3)nc1-c1ccc2c(c1)CCN2C(=O)C1CCCCC1`, for which the Potency entry in assay [1] and in assay [2] was “inactive” each time.
